Assay [1] in a line: antimalarial activity against Dd2 strain (AID 2302;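 active means growth inhibition above 50% at the single 2 µM test dose, taken to imply half-maximal potency below 2 µM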;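 further: 0% = DMSO untreated growth and 100% = chloroquine plus artemisinin killed control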). The settings on record: P. falciparum Dd2 in RBCs, LDH growth readout, 72 h; at 2 µM; stronger effect = higher value.
Assay [2] in a line: human hepatoma cell viability loss – ATP luminescence, cytotoxicity control for P. falciparum antimalarial project, primary screen (AID 2303;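 active means inhibition above 50%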;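 further: 0% = DMSO wells and 100% = digitonin-killed cells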). Conditions: HepG2 viability, 24-48 h, at 10 µM, stronger effect = higher value.
For assay [3], the target named is L-lactate dehydrogenase (Plasmodium falciparum (isolate CDC / Honduras)) (UniProt Q27743). Briefly: PfLDH activity inhibition – cell lysate, 3D7 strain, counter-screen for P. falciparum growth inhibition project (AID 2304).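 Further: 0% = vehicle and 100% = reference inhibitor.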 Conditions: P. falciparum 3D7 crude extract, LDH APAD/NBT absorbance; at 2 µM; stronger effect = higher value.
Sequence of L-lactate dehydrogenase (Plasmodium falciparum (isolate CDC / Honduras)) (Q27743 whole entry, looked up): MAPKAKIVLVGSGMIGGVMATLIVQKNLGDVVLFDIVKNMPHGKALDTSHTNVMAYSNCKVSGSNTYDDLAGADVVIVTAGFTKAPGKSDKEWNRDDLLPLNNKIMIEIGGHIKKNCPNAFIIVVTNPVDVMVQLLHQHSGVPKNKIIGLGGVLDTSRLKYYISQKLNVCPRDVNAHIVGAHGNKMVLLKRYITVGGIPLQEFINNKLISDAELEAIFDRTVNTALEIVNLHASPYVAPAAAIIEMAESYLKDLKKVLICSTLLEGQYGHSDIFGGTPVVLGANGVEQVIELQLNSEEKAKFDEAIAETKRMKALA
Assay [4] can be described thus: inhibition of 3D7 malaria parasite growth – strain 3D7 (AID 2306).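 Further: 0% = DMSO wells and 100% = chloroquine plus artemisinin control wells.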 The settings on record: P. falciparum 3D7 erythrocytic growth, LDH absorbance, 72 h; at 2 µM; stronger effect = higher value.
Assay [5] concerns the target Calcium-dependent protein kinase 4 (Plasmodium falciparum (isolate 3D7)) (UniProt Q8IBS5). Briefly: PfCDPK4 kinase inhibitors, biochemical, TCAMS library (AID 1159588; cut-off not given, nearly all actives have IC50 up to about 0.91 µM). Conditions: recombinant PfCDPK4, Kinase-Glo ATP depletion luminescence.

Molecules are shown by their SMILES. Values without a mark were called inactive. For some assays here: Potency and affinity values are given separately. The source made the active and inactive calls. Unless noted, how the calls were made is not given here.

Sequence of Calcium-dependent protein kinase 4 (Plasmodium falciparum (isolate 3D7)) (Q8IBS5 whole entry, looked up): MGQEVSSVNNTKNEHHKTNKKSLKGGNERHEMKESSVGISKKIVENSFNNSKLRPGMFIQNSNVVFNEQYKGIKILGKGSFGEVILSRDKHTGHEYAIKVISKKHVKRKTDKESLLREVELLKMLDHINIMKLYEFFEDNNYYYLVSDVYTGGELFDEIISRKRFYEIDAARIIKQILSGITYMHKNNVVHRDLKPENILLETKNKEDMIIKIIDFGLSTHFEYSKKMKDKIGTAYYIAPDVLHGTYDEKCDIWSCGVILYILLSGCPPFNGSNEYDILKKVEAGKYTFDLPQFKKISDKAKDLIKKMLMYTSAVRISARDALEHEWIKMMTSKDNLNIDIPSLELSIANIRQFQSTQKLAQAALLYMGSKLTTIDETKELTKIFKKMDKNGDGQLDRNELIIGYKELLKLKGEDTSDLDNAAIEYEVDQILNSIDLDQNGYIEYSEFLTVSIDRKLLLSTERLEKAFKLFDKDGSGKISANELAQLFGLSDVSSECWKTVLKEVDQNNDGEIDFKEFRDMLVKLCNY

As for `C[C@@H]1C[C@@H]([C@H](O)CC2CC(=O)NC(=O)C2)C(=O)[C@@H](C)C1`, the growth inhibition in assay [1] was 87% (active); in assay [4] it was 96% (active). In addition, the inhibition in assay [2] was 46%; in assay [3] it was -5%. In addition, the result in assay [5] was inactive.

The values are drawn from PubChem BioAssay.
